Whole data set: some 81,000 sequences, median “one-hybrid fitness for binding parS DNA” near -0.17, cut for the highest 2% near 0.51. The sample as a whole holds a higher share of the highest values than the screen did.

From a collection of fitness landscapes (doi:10.1016/j.celrep.2020.107928) come the findings set out here.

First the molecules themselves.
B1: Caulobacter ParB omega fusion; a variant is named by its letters at X, in order, B8GW30 (parent)
chain: MESVVVGEPGMSEGRRGLGRGLSALLGEVDAAPAQAPGEQLGGSREAPIEILQRNPDQPRRTFREEDLEDLSNSIREKGVLQPILVRPSPDTAGEYQIVAGERAWRAAQRAGLKTVPIMVRELDDLAVLEIGIIENVQRADLNVLEEALSYKVLMEKFERTQENIAQTIGKSXSHVANXMRLLXLPDEVQSYLVSGELTAXHARAIAAAADPVALAKQIIEGGLSVRETEALARKAPNLSAGKSKGGRPPRVKDTDTQALESDLSSVLGLDVSIDHRGSTGTLTITYATLEQLDDLCNRLTRGI

The variants in this experiment derive from B1. Put plainly: one-hybrid fitness for binding parS DNA (scaled: cognate 1, non-cognate 0); higher = stronger binding. The following applies: with parS DNA site. In a few lines: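 Values were rescaled so that cognate is 1 and non-cognate is 0. Each is a fitness, the log change in a variant's read ratio to wild type from Illumina reads of plasmids before and after selection, with three replicate libraries pooled and variants under 10 reads dropped. Selection of the Caulobacter ParB libraries, four specificity codons randomised, used E. coli USO with a HIS3 reporter, site 19 bp from the promoter, on M9-minus-histidine with 0.1 mM IPTG and 5 mM 3-AT for 48 hours at 37°C.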
On to AYMW, for which the “one-hybrid fitness for binding parS DNA” value was at most 0.2.

WTLN: the “one-hybrid fitness for binding parS DNA” value was at most 0.2. On to CKRT, for which the “one-hybrid fitness for binding parS DNA” value is at most 0.2.

As to VEKG, the “one-hybrid fitness for binding parS DNA” value was at most 0.2.

In the case of ALQI, the “one-hybrid fitness for binding parS DNA” value is at most 0.2. To MAKW belongs at most 0.2; to GFDC, at most 0.2; to WTHF, at most 0.2. The value for RKGA was 0.694.

Take RKLA: the “one-hybrid fitness for binding parS DNA” value stood at 0.547. To RKRA belongs 0.774.

On to NKRA, for which the “one-hybrid fitness for binding parS DNA” value is at most 0.2.

As to QRWL, the “one-hybrid fitness for binding parS DNA” value is at most 0.2. To LNLV belongs at most 0.2. With PQAL, the “one-hybrid fitness for binding parS DNA” value is at most 0.2. To PVGY belongs at most 0.2; to PLAI, at most 0.2; to RIYW, 0.296. The value for SVKA was at most 0.2. The value for RVKA was 0.756; that for RVVA was 0.565. Turning to NVVA, the “one-hybrid fitness for binding parS DNA” value is at most 0.2. To DVVA belongs at most 0.2; to DVKA, at most 0.2; to ALNW, at most 0.2.

With ACFK, the “one-hybrid fitness for binding parS DNA” value is at most 0.2. The value for PSMV was at most 0.2.

As for RPIA, the “one-hybrid fitness for binding parS DNA” value is at most 0.2. As to RWIA, the “one-hybrid fitness for binding parS DNA” value was determined as 0.295.

On to RMPA, for which the “one-hybrid fitness for binding parS DNA” value is 0.393. To RSIA belongs 0.474; to RTPA, 0.363; to RTIA, 0.542. The value for RLIA was 0.592. With RLPA, the “one-hybrid fitness for binding parS DNA” value was 0.376. For RMIA, the “one-hybrid fitness for binding parS DNA” value worked out at 0.537. To RCIA belongs 0.551; to VHRF, at most 0.2; to NYLC, at most 0.2.

For ALEW, the “one-hybrid fitness for binding parS DNA” value was at most 0.2. Turning to NIYW, the “one-hybrid fitness for binding parS DNA” value was at most 0.2. The value for RRNY was 0.727. To RMQY belongs 0.546; to RAYY, 0.501. To RPQY belongs at most 0.2; to RRFY, 0.274; to RARY, 0.552. RCNY: the “one-hybrid fitness for binding parS DNA” value worked out at 0.482.

For RCQY, the “one-hybrid fitness for binding parS DNA” value was 0.493. The value for RRDY was 0.289; that for RADY was 0.389. On to RRYY, for which the “one-hybrid fitness for binding parS DNA” value came to 0.28. For RRRY, the “one-hybrid fitness for binding parS DNA” value stood at 0.812.

For AECV, the “one-hybrid fitness for binding parS DNA” value is at most 0.2.

With GPSG, the “one-hybrid fitness for binding parS DNA” value was at most 0.2. Take TNDG: the “one-hybrid fitness for binding parS DNA” value was at most 0.2. To LTTC belongs at most 0.2; to SCLR, at most 0.2; to VNDE, at most 0.2. Turning to FAPS, the “one-hybrid fitness for binding parS DNA” value was at most 0.2. The value for LNVW was at most 0.2.

In the case of RNEL, the “one-hybrid fitness for binding parS DNA” value is at most 0.2.

Regarding RLRY, the “one-hybrid fitness for binding parS DNA” value came to 0.645. With RSYY, the “one-hybrid fitness for binding parS DNA” value was 0.457. Turning to RLDY, the “one-hybrid fitness for binding parS DNA” value came out at 0.451. Take RSDY: the “one-hybrid fitness for binding parS DNA” value was 0.352. The value for RPGY was at most 0.2; that for RLYY was 0.497. To RFRY belongs 0.533.

RFYY: the “one-hybrid fitness for binding parS DNA” value amounted to 0.383.

For the variant RSGY, the “one-hybrid fitness for binding parS DNA” value was 0.482. In the case of RTGY, the “one-hybrid fitness for binding parS DNA” value came to 0.593. To RFDY belongs 0.443; to RSRY, 0.55; to RRGE, at most 0.2. To LRQS belongs at most 0.2; to LLPK, at most 0.2; to ALSN, at most 0.2.

In the case of RIAY, the “one-hybrid fitness for binding parS DNA” value amounted to 0.484.

As for RMIY, the “one-hybrid fitness for binding parS DNA” value was 0.467.

As to RTYY, the “one-hybrid fitness for binding parS DNA” value was 0.49. Consider RMRY, for which the “one-hybrid fitness for binding parS DNA” value amounted to 0.777.

Consider RPRY, for which the “one-hybrid fitness for binding parS DNA” value was at most 0.2. As to RTRY, the “one-hybrid fitness for binding parS DNA” value amounted to 0.828. In the case of RIYY, the “one-hybrid fitness for binding parS DNA” value was 0.475.

As to RIRY, the “one-hybrid fitness for binding parS DNA” value was determined as 0.617. Consider RCRY, for which the “one-hybrid fitness for binding parS DNA” value is 0.695. To RTLY belongs 0.495.

On to RMYY, for which the “one-hybrid fitness for binding parS DNA” value amounted to 0.483.

Consider RCYY, for which the “one-hybrid fitness for binding parS DNA” value turned out to be 0.472.
